“And” between values parts separate entries of the source, which are not always exact repeats. Identical values can stand only once. The whole screen tested about 5,500 compounds, of which about 2,000 (36%) were called active. Not shown: some 18% with an inconclusive outcome. Rule as the data show it: active = normalized growth mostly below about 0.91 (no sharp cut-off); inconclusive = no clear call, values can overlap the other calls; inactive = mostly above about 0.92. The list shows a part of the results.
Assay: chemical genetic growth profiling, strain panel (AID 1159580);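 also: tested at 20 µM; growth read once vehicle control cultures reached saturation at 30 °C; 1 = growth at the plate median or of vehicle wells; lower values mean less growth of the strain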
Conditions: S. cerevisiae deletion strains, growth OD

Measured: normalized growth

OC[C@@H]1CCCN2CCCC[C@H]12
inactive: locus YAL013W, strain DEP1, active compounds read low 0.983 | locus YAL021C, strain ccr4, active compounds read low 1.05 | locus YAL026C, strain drs2, active compounds read low 1.04 | locus YAL030W, strain snc1, active compounds read low 1.03 | locus YBL061C, strain skt5, active compounds read low 1.03 | locus YBR009C, strain hhf1, active compounds read low 1.01 | locus YBR021W, strain FUR4, active compounds read low 0.998 | locus YBR023C, strain chs3, active compounds read low 1.05 | locus YBR171W, strain sec66, active compounds read low 1.05 | locus YBR229C, strain ROT2, active compounds read low 0.998 | locus YBR231C, strain swc5, active compounds read low 1.03 | locus YBR279W, strain paf1, active compounds read low 1.03 | locus YCL011C, strain gbp2, active compounds read low 1.03 | locus YCL016C, strain dcc1, active compounds read low 1.03 | locus YCL029C, strain bik1, active compounds read low 1.02 | locus YCL061C, strain MRC1, active compounds read low 1.02 | locus YCL069W, strain vba3, active compounds read low 1.04 | locus YCR088W, strain abp1, active compounds read low 1.04 | locus YDL005C, strain med2, active compounds read low 1.03 | locus YDL035C, strain GPR1, active compounds read low 1.01 | locus YDL040C, strain nat1, active compounds read low 1.02 | locus YDL074C, strain BRE1, active compounds read low 1.01 | locus YDL101C, strain DUN1, active compounds read low 1.01 | locus YDL134C, strain PPH21, active compounds read low 0.989 | locus YDL185W, strain tfp1, active compounds read low 1.02 | locus YDL192W, strain arf1, active compounds read low 1.01 | locus YDR001C, strain nth1, active compounds read low 1.02 | locus YDR069C, strain doa4, active compounds read low 1.01 | locus YDR101C, strain arx1, active compounds read low 1.02 | locus YDR137W, strain rgp1, active compounds read low 1.05 | locus YDR159W, strain sac3, active compounds read low 0.961 | locus YDR162C, strain NBP2, active compounds read low 1.01 | locus YDR195W, strain ref2 1.02 | locus YDR297W, strain sur2, active compounds read low 1.01 | locus YDR318W, strain mcm21, active compounds read low 1.01 | locus YDR334W, strain swr1, active compounds read low 1.02 | locus YDR335W, strain msn5, active compounds read low 1.04 | locus YDR388W, active compounds read low 1.01 | locus YDR392W, strain spt3, active compounds read low 0.945 | locus YDR502C, strain sam2, active compounds read low 1.01 | locus YEL003W, strain gim4, active compounds read low 1.04 | locus YEL037C, strain rad23, active compounds read low 1.03 | locus YEL061C, strain CIN8 (second series), active compounds read low 1.02 | locus YEL061C, strain CIN8, active compounds read low 1 | locus YER015W, strain faa2, active compounds read low 1.03 | locus YER016W, strain bim1, active compounds read low 1.02 | locus YER110C, active compounds read low 1.02 | locus YER111C, strain swi4, active compounds read low 1.03 | locus YER155C, strain BEM2 (second series), active compounds read low 1 | locus YER155C, strain BEM2, active compounds read low 0.996 | locus YER167W, strain BCK2, active compounds read low 1 | locus YFR010W, strain ubp6, active compounds read low 1.01 | locus YGL078C, strain dbp3, active compounds read low 1 | locus YGL086W, strain mad1, active compounds read low 1.01 | locus YGL167C, strain pmr1, active compounds read low 1.02 | locus YGL173C, strain kem1, active compounds read low 1.02 | locus YGL227W, strain vid30, active compounds read low 1.03 | locus YGL240W, strain doc1, active compounds read low 1.01 | locus YGL248W, strain PDE1, active compounds read low 0.993 | locus YGL253W, strain hxk2, active compounds read low 1.05 | locus YGR078C, strain PAC10, active compounds read low 1 | locus YGR135W, strain pre9, active compounds read low 0.993 | locus YGR252W, strain gcn5, active compounds read low 0.957 | locus YHR013C, strain ard1, active compounds read low 1.03 | locus YHR027C, strain rpn1, active compounds read low 1.01 | locus YHR030C, strain SLT2, active compounds read low 0.998 and 1.01 | locus YHR079C, strain IRE1 (second series), active compounds read low 1.01 | locus YHR079C, strain IRE1, active compounds read low 1.02 | locus YHR094C, strain hxt1, active compounds read low 1.01 | locus YHR129C, strain ARP1, active compounds read low 1.01 | locus YHR142W, strain chs7, active compounds read low 1.04 | locus YHR200W, strain rpn10, active compounds read low 1.02 | locus YIL066C, strain RNR3, active compounds read low 1.01 | locus YIL073C, strain SPO22, active compounds read low 1.05 | locus YIL125W, strain kgd1, active compounds read low 1.01 | locus YIR030C, strain dcg1, active compounds read low 1.01 | locus YJL092W, strain hpr5, active compounds read low 1.03 | locus YJL095W, strain BCK1 (second series), active compounds read low 1.02 | locus YJL095W, strain BCK1, active compounds read low 1.03 and 1 | locus YJL115W, strain asf1, active compounds read low 1.03 | locus YJL129C, strain trk1, active compounds read low 1.06 | locus YJL134W, strain LCB3, active compounds read low 0.978 | locus YJL154C, strain vps35, active compounds read low 1.02 | locus YJL164C, strain tpk1, active compounds read low 1.02 | locus YJL166W, strain qcr8, active compounds read low 1.02 | locus YJL168C, strain set2, active compounds read low 1 | locus YJL187C, strain SWE1 (second series), active compounds read low 1.02 | locus YJL187C, strain SWE1, active compounds read low 1.04 | locus YJR043C, strain POL32, active compounds read low 0.992
